# Data taken from PubChem BioAssay (NCATS).
# A number with no mark means an inactive call. Inconclusive results are not listed. Activity calls are given as the source filed them. Unless noted, the rule behind the calls is not given here.
# Legend:
# [1] = test system: HIV-1 nucleocapsid protein NCp7 (binding to TG oligonucleotide); test: HIV Nucleocapsid (AID 346); details: HIV-1 NC / fluorescein-TGTGTGTG probe, fluorescence polarization;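 note: potency is the fitted concentration of half-maximal effect; potency is for inhibitors that block NC binding and lower polarization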
# Outline: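 Reagents dispensed (10 nM TG4xF, 100 nM HIV-1 NC), plates spun, compounds pin-transferred, then incubated 1 hr at room temperature before FP imaging. Buffer: Hepes pH 7.5, 250mM NaCl, 1uM ZnCl2, 100 uM TCEP, 5 mM 2-mercaptoethanol.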
# [2] = molecular target: Lysosomal acid glucosylceramidase (Homo sapiens) (UniProt P04062); test: Glucocerebrosidase-p2 (AID 348; in the data active = potency below about 10 µM; note: potency is the fitted concentration of half-maximal effect); details: purified GBA, blue fluorogenic substrate, 40 min
# Chain of Lysosomal acid glucosylceramidase (Homo sapiens) (P04062 whole entry, looked up): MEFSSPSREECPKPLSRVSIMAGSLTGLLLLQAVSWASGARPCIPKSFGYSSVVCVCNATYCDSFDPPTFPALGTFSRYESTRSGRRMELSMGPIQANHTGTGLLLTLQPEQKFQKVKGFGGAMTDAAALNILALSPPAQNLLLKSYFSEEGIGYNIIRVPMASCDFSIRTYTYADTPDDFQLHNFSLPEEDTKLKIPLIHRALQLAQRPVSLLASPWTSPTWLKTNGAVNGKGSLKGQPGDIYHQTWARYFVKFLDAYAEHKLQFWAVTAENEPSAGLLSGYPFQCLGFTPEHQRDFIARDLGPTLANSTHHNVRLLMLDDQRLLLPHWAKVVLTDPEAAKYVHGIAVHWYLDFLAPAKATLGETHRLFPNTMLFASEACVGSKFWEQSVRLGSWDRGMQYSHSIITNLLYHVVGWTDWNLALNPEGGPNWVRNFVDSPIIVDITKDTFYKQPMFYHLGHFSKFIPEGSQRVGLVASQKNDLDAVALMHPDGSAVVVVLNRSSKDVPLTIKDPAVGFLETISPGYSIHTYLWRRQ
# Outline: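 Normal human glucocerebrosidase (0.2 nM) with blue fluorogenic substrate (80 uM final) in citrate/phosphate pH 5.9 with 10mM sodium taurocholate, 0.01% tween-20; 40 min RT, NaOH/glycine stop; fluorescence Ex 365/Em 440; AC50 from a titration from 0.6 nM upwards.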
# [3] = AP1 Signaling Pathway (AID 357; active = well fitted curve in either direction with a large enough effect, not every such curve was filed as active;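 note: ME-180 reporter cells stimulated with EGF at its EC50 level; % is set by controls: 0 for no effect and ±100 for the full control effect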); details: ME-180 AP-1-bla reporter, EGF-induced, beta-lactamase ratio, 5 h; at 7.69 µM (top of the series) unless noted
# Outline: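 Read-out was the 460nm/530nm emission ratio (excitation 405nm) after CCF4 loading for 2.5 hours at room temperature. Cells carried an AP-1-driven beta-lactamase reporter, were stimulated with EC50 EGF plus compound for 5 hours, and AC50 values came from titrations.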
# [4] = molecular target: Cytochrome P450 1A2 (Homo sapiens) (UniProt P05177); test: p450-cyp1a2 (AID 410; calls by dose curve; note: potency is the fitted concentration of half-maximal effect); details: recombinant CYP1A2, luciferin-ME demethylation, luminescence; series mostly up to 11.4 µM
# Chain of Cytochrome P450 1A2 (Homo sapiens) (P05177 whole entry, looked up): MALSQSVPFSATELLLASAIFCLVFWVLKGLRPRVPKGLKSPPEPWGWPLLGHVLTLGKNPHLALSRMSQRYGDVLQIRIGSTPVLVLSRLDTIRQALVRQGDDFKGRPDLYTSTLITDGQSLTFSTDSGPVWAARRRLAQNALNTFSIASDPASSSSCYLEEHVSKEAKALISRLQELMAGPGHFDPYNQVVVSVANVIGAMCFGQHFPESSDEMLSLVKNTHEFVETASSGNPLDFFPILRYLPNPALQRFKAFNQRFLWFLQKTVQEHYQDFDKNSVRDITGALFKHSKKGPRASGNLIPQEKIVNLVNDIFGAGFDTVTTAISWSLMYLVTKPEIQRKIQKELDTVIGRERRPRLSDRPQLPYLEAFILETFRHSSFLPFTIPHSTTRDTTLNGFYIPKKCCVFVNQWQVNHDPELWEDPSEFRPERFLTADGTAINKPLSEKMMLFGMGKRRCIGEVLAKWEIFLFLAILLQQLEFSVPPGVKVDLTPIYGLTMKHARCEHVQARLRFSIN
# Outline: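 Luminescent demethylation readout: Luciferin-ME (100uM, equal to Km) turned over by 20nM CYP1A2 for 60 min at room temperature after NADPH regeneration addition, following 10 min compound preincubation. Normalization used 57 uM furafylline as full inhibition.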
# [5] = NFAT Signaling Pathway (AID 444; active = well fitted curve in either direction with a large enough effect, not every such curve was filed as active;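 note: carbachol stimulus at about its EC50 of 1 µM final; % is set by controls: 0 for no effect and ±100 for the full control effect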); details: Jurkat NFAT-bla M1, carbachol, beta-lactamase ratio, 5 h; at 7.69 µM (top of the series) unless noted
# Outline: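 Jurkat cells with NFAT-driven β-lactamase reporter and co-expressed M1 receptor, stimulated with carbachol (final 1 uM, ~EC50), compound titration, 5 h at 37 °C. CCF4 loaded 1 h at RT; 460/530 nm ratio gave %activity and AC50.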
# [6] = Stat Signaling Pathway (AID 446; active = well fitted curve in either direction with a large enough effect, not every such curve was filed as active;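 note: ME-180 cervical cancer cells given 40 pM IL-6 alongside compound; SIE-controlled beta-lactamase reporter measured as 460/530 nm FRET emission ratio; % is set by controls: 0 for no effect and ±100 for the full control effect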); details: ME-180 (cervical carcinoma) SIE beta-lactamase reporter, IL-6 stimulated, 5 h; at 7.69 µM (top of the series) unless noted
# Outline: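 Overnight-plated ME-180 cells bearing a STAT Inducible Element beta-lactamase reporter; 5 h co-exposure to compound and 40 pM IL-6; values normalized to 300 pM IL-6 and 125 nM JAK inhibitor controls.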
# [7] = molecular target: Glucocorticoid receptor (Homo sapiens) (UniProt P04150); test: GR-GFP Redistribution (AID 450;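 active = compounds whose dose series gives a full or clear partial fitted curve of increased nuclear translocation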; note: potency is the fitted concentration of half-maximal effect); details: U2OS GR-GFP nuclear translocation, laser cytometry, 2 h
# Chain of Glucocorticoid receptor (Homo sapiens) (P04150 whole entry, looked up, the tested form may be a part): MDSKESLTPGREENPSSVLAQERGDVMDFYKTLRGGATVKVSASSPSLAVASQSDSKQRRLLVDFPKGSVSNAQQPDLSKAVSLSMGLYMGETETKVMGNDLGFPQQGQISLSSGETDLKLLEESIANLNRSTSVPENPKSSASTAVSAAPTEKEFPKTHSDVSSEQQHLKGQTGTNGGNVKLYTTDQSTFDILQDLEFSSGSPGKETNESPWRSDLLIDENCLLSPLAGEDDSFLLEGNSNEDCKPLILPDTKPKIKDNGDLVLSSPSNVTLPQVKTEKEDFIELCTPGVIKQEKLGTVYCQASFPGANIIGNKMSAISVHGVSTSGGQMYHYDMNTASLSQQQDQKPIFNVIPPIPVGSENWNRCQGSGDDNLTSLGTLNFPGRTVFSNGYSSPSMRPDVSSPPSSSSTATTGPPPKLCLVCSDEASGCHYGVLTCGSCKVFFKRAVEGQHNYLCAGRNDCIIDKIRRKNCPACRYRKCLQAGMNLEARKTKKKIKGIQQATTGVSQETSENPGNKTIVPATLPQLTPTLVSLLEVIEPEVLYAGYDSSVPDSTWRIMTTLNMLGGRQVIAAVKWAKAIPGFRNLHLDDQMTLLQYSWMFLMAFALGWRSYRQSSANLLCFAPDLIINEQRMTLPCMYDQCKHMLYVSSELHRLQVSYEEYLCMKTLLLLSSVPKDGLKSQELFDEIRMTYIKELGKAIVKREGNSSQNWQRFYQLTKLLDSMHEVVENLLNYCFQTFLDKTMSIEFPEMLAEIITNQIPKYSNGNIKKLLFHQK
# [8] = molecular target: Glucocorticoid receptor (Homo sapiens) (UniProt P04150); test: GR-EFC Redistribution (AID 451; calls by dose curve; note: potency is the fitted concentration of half-maximal effect); details: CHO-K1 GR-EFC translocation, beta-gal luminescence, 2 h
# Outline: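 CHO-K1 cells expressing nuclear EA and GR-ED fragments of b-gal; compounds titrated up to 46 uM final, 2 h at 37 C. GR nuclear translocation read as complemented b-gal luminescence after 1 h RT detection.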
# [9] = molecular target: Mitogen-activated protein kinase 10 (Mus musculus) (UniProt Q61831); test: JNK3 AlphaScreen Assay (AID 530; active = well fitted curve in either direction with a large enough effect, not every such curve was filed as active;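 note: kinase came from lysate of stimulated human HepG2 cells; signal reports phosphorylation of biotinylated GST-cJun 1-79 at Ser73 with 10 µM ATP; % is set by controls: 0 for no effect and ±100 for the full control effect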); details: JNK3 lysate, c-Jun phosphorylation; series mostly up to 57.1 µM
# Outline: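 Activity was read by AlphaScreen after JNK3-containing HepG2 lysate (cytokine pre-activated) phosphorylated biotinylated GST-cJun with 10 uM ATP at room temperature. Phospho-Ser73 cJun antibody with Protein-A acceptor beads provided detection.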
compound,measurement,setting,value
CN(C)C(=O)c1ccc(-c2ccc3ncnc(NCCN4CCOCC4)c3c2)cc1,Potency,[1],> 20 µM
O=c1c(CCc2ccccc2)nc2cnc(Oc3ccccc3)nc2n1C1CC1,Potency,[1],> 20 µM
CS(=O)(=O)N1CCC2(CCN(Cc3ccncc3)CC2)CC1,Potency,[1],> 4 µM
COCCn1c(=O)c(-c2cn(C)c3ccccc23)nc2cnc(OCc3ccccc3)nc21,Potency,[1],> 20 µM
O=C(c1ccncc1)N1CCC[C@@]2(CCN(Cc3cc(C(F)(F)F)cc(C(F)(F)F)c3)C2)C1,Potency,[1],> 20 µM
COCC(=O)N1CCC2(CC1)CCN(c1ncccn1)CC2,Potency,[1],> 20 µM
CNc1ccnc(-c2cccc(NS(C)(=O)=O)c2)n1,Potency,[1],> 20 µM
CCNc1ncc2nc(-c3cn(C)c4ccccc34)c(=O)n(C)c2n1,Potency,[1],> 20 µM
Cc1cnc(CNc2ccnc(-c3c(C)noc3C)n2)cn1,Potency,[1],> 20 µM
COCC(=O)N1CCC2(CCN(Cc3ccc(C#N)cc3)CC2)CC1,Potency,[1],> 20 µM
O=C(c1cc(C(F)(F)F)cc(C(F)(F)F)c1)N1CCC[C@@]2(CCN(c3ncccn3)C2)C1,Potency,[1],> 20 µM
c1csc(CNc2ccnc(-c3ccc4c(c3)OCO4)n2)c1,Potency,[1],> 20 µM
COc1ccccc1CNc1ncnc2ccc(-c3ccc(C(=O)N(C)C)cc3)cc12,Potency,[1],> 20 µM
COc1ccccc1CNc1cc(-c2ccc(C(=O)N(C)C)cc2)ncn1,Potency,[1],> 20 µM
CCNc1ncc2nc(C)c(=O)n(CCc3ccccc3)c2n1,Potency,[1],> 20 µM
COc1ccc(CNc2cc(-c3cccnc3)ncn2)c(OC)c1,Potency,[1],> 20 µM
N#CCCn1c(=O)c(-c2cc(F)cc(F)c2)nc2cnc(Oc3cccc(Cl)c3)nc21,Potency,[1],> 20 µM
Cc1ccccc1-c1nc(NC2CCNCC2)c2ccccc2n1,Potency,[1],> 20 µM
CN1CCCC2(CCN(C(=O)c3cccn3C)CC2)C1,Potency,[1],> 20 µM
COc1ncc2nc(-c3cc(F)cc(F)c3)c(=O)n(CCC#N)c2n1,Potency,[1],> 20 µM
CC(C)NC(=O)N1CCCC2(CCN(S(=O)(=O)c3ccccc3)CC2)C1,Potency,[1],> 4 µM
CN(C)C(=O)c1ccc(-c2cc(NCc3ccccc3)ncn2)cc1,Potency,[1],> 20 µM
Cc1nc2cnc(Nc3ccccc3)nc2n(C)c1=O,Potency,[1],> 4 µM
COc1cccc(Nc2ncc3nc(-c4ccccc4)c(=O)n(C)c3n2)c1,Potency,[1],> 20 µM
CS(=O)(=O)N1CCC2(CCCN(C(=O)Nc3ccccc3)C2)CC1,Potency,[1],> 20 µM
N#CCCn1c(=O)c(-c2ccc(Cl)cc2)nc2cnc(OCc3ccccc3)nc21,Potency,[1],> 20 µM
COc1ncc2nc(C)c(=O)n(Cc3ccc(F)cc3)c2n1,Potency,[1],> 20 µM
COc1ccc(CNc2ccnc(-c3ccccc3OC)n2)c(OC)c1,Potency,[1],> 20 µM
COCCn1c(=O)c(-c2cccs2)nc2cncnc21,Potency,[1],> 20 µM
COc1cccc(Cn2c(=O)c(C)nc3cnc(OCc4ccccc4)nc32)c1,Potency,[1],> 20 µM
c1nc(NCCN2CCOCC2)c2cc(-c3ccc4c(c3)OCO4)ccc2n1,Potency,[1],> 20 µM
CNc1ncnc2ccc(-c3ccccc3C)cc12,Potency,[1],> 20 µM
CN(C)c1nc(-c2ccccc2C(F)(F)F)nc2ccccc12,Potency,[1],> 20 µM
FC(F)(F)c1ccccc1-c1nc(N2CCOCC2)c2ccccc2n1,Potency,[1],> 20 µM
O=c1c(-c2ccc(F)cc2)nc2cnc(Nc3ccccc3)nc2n1Cc1cccs1,Potency,[1],> 4 µM
COc1cccc(Nc2ncc3nc(-c4cn(C)c5ccccc45)c(=O)n(CCC#N)c3n2)c1,Potency,[1],> 20 µM
COc1cccc(Cn2c(=O)c(-c3cccs3)nc3cncnc32)c1,Potency,[1],> 20 µM
O=c1c(-c2ccc(Cl)cc2)nc2cnc(N3CCOCC3)nc2n1CCc1ccccc1,Potency,[1],> 4 µM
Cn1c(=O)c(-c2ccc(Cl)cc2)nc2cnc(N3CCOCC3)nc21,Potency,[1],> 20 µM
CN(C)c1nc(-c2cccc(NS(C)(=O)=O)c2)nc2ccccc12,Potency,[1],> 20 µM
COCCn1c(=O)cnc2cnc(OCc3ccccc3)nc21,Potency,[1],> 20 µM
COc1ccc(Oc2ncc3ncc(=O)n(Cc4cccc(OC)c4)c3n2)cc1,Potency,[1],> 20 µM
COCCn1c(=O)c(-c2cn(C)c3ccccc23)nc2cnc(N3CCNCC3)nc21,Potency,[1],> 20 µM
O=C(c1csnn1)N1CCC[C@@]2(CCN(c3ncccn3)C2)C1,Potency,[1],> 20 µM
Cc1nc2cnc(N3CCN(C)CC3)nc2n(Cc2cccs2)c1=O,Potency,[1],> 20 µM
O=c1c(-c2cccs2)nc2cnc(N3CCNCC3)nc2n1C1CC1,Potency,[1],> 20 µM
COc1ccc(C(=O)N2CCC3(CCN(C)CC3)CC2)cc1,Potency,[1],> 20 µM
CS(=O)(=O)N1CCC2(CC1)CN(c1ccc(-c3ccccc3)cc1)C2,Potency,[1],> 20 µM
O=c1c(-c2ccc(F)cc2)nc2cnc(Oc3cccc(Cl)c3)nc2n1C1CC1,Potency,[1],> 20 µM
N#Cc1ccc(CN2CCCC3(CCN(C(=O)c4cccc(F)c4)CC3)C2)cc1,Potency,[1],> 20 µM
COc1ccc(-c2nc3cnc(Nc4cccc(OC)c4)nc3n(C3CC3)c2=O)cc1,Potency,[1],15.7 µM
COC(=O)N1CCC2(CCCN(C(=O)Nc3ccc(OC)cc3)C2)CC1,Potency,[1],> 20 µM
Cn1c(=O)c(-c2ccccc2)nc2cnc(OCc3ccccc3)nc21,Potency,[1],> 20 µM
O=C(c1cnccn1)N1CCC2(CC1)CN(c1cccc(-c3ccccc3)c1)C2,Potency,[1],> 20 µM
CN(C)c1ncc2nc(-c3ccccc3)c(=O)n(Cc3cccs3)c2n1,Potency,[1],> 20 µM
Cc1noc(C)c1C(=O)N1CCC2(CCCN(Cc3nccs3)C2)CC1,Potency,[1],> 20 µM
Cc1noc(C)c1C(=O)N1CCC2(CCCN(c3ccncc3)C2)CC1,Potency,[1],> 20 µM
COc1ncc2nc(-c3cn(C)c4ccccc34)c(=O)n(Cc3ccc(F)cc3)c2n1,Potency,[1],> 20 µM
O=C(c1cc(C(F)(F)F)cc(C(F)(F)F)c1)N1CCC2(CCN(Cc3ccccc3)CC2)CC1,Potency,[1],> 20 µM
COCCNc1ncnc2ccc(-c3ccccc3C)cc12,Potency,[1],> 20 µM
COC(=O)N1CCC2(CC1)CCN(c1ccccc1)CC2,Potency,[1],> 20 µM
O=c1c(-c2cccc(Cl)c2)nc2cncnc2n1C1CC1,Potency,[1],> 20 µM
COc1cccc(Cn2c(=O)c(-c3ccccc3)nc3cnc(N4CCNCC4)nc32)c1,Potency,[1],> 20 µM
CCNc1ncc2nc(-c3cccs3)c(=O)n(CCc3ccccc3)c2n1,Potency,[1],> 20 µM
COc1cccc(-c2nc(NC3CCNCC3)c3ccccc3n2)c1,Potency,[1],> 20 µM
N#CCCn1c(=O)c(-c2ccccc2)nc2cnc(N3CCOCC3)nc21,Potency,[1],> 20 µM
Fc1ccc(Nc2ccnc(-c3ccccc3C(F)(F)F)n2)cc1,Potency,[1],> 20 µM
COc1ccc(CNc2cc(-c3ccccc3CN(C)C)ncn2)c(OC)c1,Potency,[1],> 20 µM
COCC(=O)N1CCC2(CC1)CN(c1ccncc1)C2,Potency,[1],> 20 µM
COc1ccc(Oc2ncc3nc(-c4ccc(F)cc4)c(=O)n(C4CC4)c3n2)cc1,Potency,[1],> 20 µM
Cn1cccc1C(=O)N1CCC2(CCN(Cc3ccccc3)CC2)CC1,Potency,[1],> 20 µM
COc1ccc(-n2c(=O)c(-c3cccs3)nc3cnc(Oc4ccccc4)nc32)cc1,Potency,[1],> 4 µM
O=c1c(-c2ccc(Cl)cc2)nc2cnc(N3CCNCC3)nc2n1-c1ccccc1,Potency,[1],> 20 µM
COc1ccc2[nH]cc(CCNc3cc(-c4ccccc4OC)ncn3)c2c1,Potency,[1],> 20 µM
COc1cccc(-c2ccc3ncnc(NCc4ccccc4OC)c3c2)c1,Potency,[1],> 20 µM
COc1ccc(C(=O)N2CCC3(CCN(C(=O)Nc4cccc(C#N)c4)CC3)CC2)cc1,Potency,[1],> 20 µM
COc1ccc(-c2nc3cnc(Nc4ccccc4)nc3n(Cc3cccs3)c2=O)cc1,Potency,[1],> 16 µM
COCCNc1ncnc2ccc(-c3c(C)noc3C)cc12,Potency,[1],> 20 µM
CN1C[C@H](C(=O)N[C@@]2(C)O[C@@]3(O)[C@H]4CCCN4C(=O)[C@@H](Cc4ccccc4)N3C2=O)C=C2c3cccc4[nH]cc(c34)C[C@@H]21,Potency,[2],> 11.4 µM
same,"activity change, negative = inhibition",[3],2.32%
same,Potency,[4],3.16 µM (active)
same,"activity change, negative = inhibition",[5],-0.805%
same,"activity, negative = inhibition",[6],0.776%
same,Potency,[7],> 46 µM
same,Potency,[8],> 9.22 µM
same,"activity change, negative = inhibition",[9],-2.44% [at 11.4 µM]
